In PubChem BioAssay (NCI):
The panel holds about 79,000 compounds, 15% with a hit somewhere; the sample as a whole holds those more often. Calls of active or inactive are those of the source. No stated cut-off is given here; in the data, active means growth inhibition above about 70%; inactive means the rest.

Columns and labels:
[1] = NCI Yeast Anticancer Drug Screen. Data for the rad52 strain (AID 147);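 further: 0% = growth of vehicle-treated control cultures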; details: S. cerevisiae rad52 mutant growth inhibition, active compounds read high
In short: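 Screen used a yeast mutant impaired in DNA repair. After compound exposure, growth was measured. Values reflect inhibition compared with vehicle-treated cells.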

[2] = NCI Yeast Anticancer Drug Screen. Data for the wt1 strain (AID 149);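 further: 0% = growth of vehicle-treated wt1 cultures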; details: S. cerevisiae wt1 strain (SPY 50644) growth inhibition, active compounds read high
In short: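 Yeast wt1 strain exposed to compounds; growth inhibition measured relative to vehicle-treated controls.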

[3] = NCI Yeast Anticancer Drug Screen. Data for the rad50EPP+ strain (AID 151);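 further: 0% = growth of vehicle-treated control cultures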; details: S. cerevisiae rad50 mutant strain, active compounds read high
In short: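 Exposing the rad50EPP+ strain to each compound, growth was compared with vehicle-only cultures to give inhibition.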

[4] = NCI Yeast Anticancer Drug Screen. Data for the mgt1 strain (AID 153); details: S. cerevisiae mgt1 mutant growth inhibition, active compounds read high
In short: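 Genetically defined yeast (mgt1) treated with compound; inhibition of growth expressed against vehicle-treated controls.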

[5] = NCI Yeast Anticancer Drug Screen. Data for the rad50 strain (AID 155);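 further: 0% = growth of vehicle-only cultures of the same strain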; details: S. cerevisiae rad50 strain growth inhibition, active compounds read high
In short: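 Yeast carrying a defined DNA repair defect were exposed to test compounds, and growth was compared with vehicle-treated controls to give percent inhibition.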

[6] = NCI Yeast Anticancer Drug Screen. Data for the mec2-1 strain (AID 157); details: S. cerevisiae mec2-1 strain, active compounds read high
In short: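 Readout is yeast growth inhibition, normalised to vehicle-treated controls, in the mec2-1 strain exposed to compound.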

[7] = NCI Yeast Anticancer Drug Screen. Data for the rad14 strain (AID 159);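 further: 0% = growth of vehicle-treated control cultures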; details: S. cerevisiae rad14 strain growth inhibition, active compounds read high
In short: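 Yeast cells carrying a defined DNA-repair defect were exposed to compounds, and growth inhibition was calculated relative to vehicle-treated control cultures.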

[8] = NCI Yeast Anticancer Drug Screen. Data for the sgs1 mgt1 strain (AID 161);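 further: 0% = growth of cultures given vehicle only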; details: S. cerevisiae sgs1 mgt1 strain, active compounds read high
In short: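 Yeast cells carrying a defined DNA-repair defect were exposed to test compounds. Growth inhibition was measured relative to vehicle-treated controls.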

[9] = NCI Yeast Anticancer Drug Screen. Data for the CLN2oe strain (AID 163);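 further: 0% = growth of vehicle-only control cultures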; details: S. cerevisiae CLN2oe strain, active compounds read high
In short: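 Values reflect how much compound exposure reduced yeast growth, referenced to vehicle-exposed cells. Assay organism is a strain with a defined genetic change affecting cell-cycle control.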

[10] = NCI Yeast Anticancer Drug Screen. Data for the cln2 rad14 strain (AID 165);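 further: 0% = growth equal to vehicle treated cultures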; details: S. cerevisiae cln2 rad14 strain, active compounds read high
In short: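 Relative to vehicle controls, growth inhibition of compound-treated cln2 rad14 yeast was recorded.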

[11] = NCI Yeast Anticancer Drug Screen. Data for the bub3 strain (AID 167); details: S. cerevisiae bub3 mutant strain, active compounds read high
In short: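 Compounds were applied to a genetically altered yeast strain carrying a cell-cycle control defect. Growth inhibition was scored against vehicle-treated controls.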

[12] = NCI Yeast Anticancer Drug Screen. Data for the wt2 strain (AID 169);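 further: 0% = growth of vehicle-treated yeast cultures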; details: S. cerevisiae wt2 strain growth inhibition, active compounds read high
In short: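 Values express reduction in yeast growth under compound treatment, referenced to vehicle-treated cells.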

[13] = NCI Yeast Anticancer Drug Screen. Data for the mlh1 strain (AID 171);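 further: 0% = growth of vehicle-treated control cultures of the same strain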; details: S. cerevisiae mlh1 strain growth inhibition, active compounds read high
In short: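 Steps: expose the defined-mutant yeast strain to compound; expose a parallel culture to vehicle; measure growth; express compound effect as inhibition relative to the vehicle culture.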

[14] = NCI Yeast Anticancer Drug Screen. Data for the mlh1 rad18 strain (AID 175); details: S. cerevisiae mlh1 rad18 strain growth inhibition, active compounds read high
In short: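 Test agents were incubated with a yeast strain of defined genotype (DNA damage repair defect). Inhibition of growth was derived by comparison with vehicle-exposed cultures.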

[15] = NCI Yeast Anticancer Drug Screen. Data for the rad18 strain (AID 177); details: S. cerevisiae rad18 mutant growth inhibition, active compounds read high
In short: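 A genetically defined yeast mutant impaired in DNA damage repair was treated with test compounds, then its growth was measured against cultures receiving vehicle alone.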

[16] = at 5.0 µM (retest, dose inferred, filed as 0.5)
[17] = at 50.0 µM (retest, dose inferred, filed as 5.0)

Measured: growth inhibition

C/C(=N\NC(N)=O)C(CN1CCOCC1)C(c1ccccc1)c1c(O)c2ccccc2oc1=O (stereo unspecified)
active: [5]; [16] 89% | [5]; [17] 89% | [5]; at 50.0 µM 70.2% | [8]; [16] 89% | [8]; [17] 89% | [8]; at 50.0 µM 78.2%
inactive: [1]; at 1.2 µM 1% | [1]; at 3.7 µM 2% | [1]; at 11.0 µM 0% | [1]; at 33.0 µM 1% | [1]; at 100.0 µM -1% | [2]; at 1.2 µM 6% | [2]; at 3.7 µM 1% | [2]; at 11.0 µM 1% | [2]; at 33.0 µM 0% | [2]; at 100.0 µM -1% | [3]; at 1.2 µM -2% | [3]; at 3.7 µM 4% | [3]; at 11.0 µM 1% | [3]; at 33.0 µM -1% | [3]; at 100.0 µM -10% | [4]; at 1.2 µM -2% | [4]; at 3.7 µM 2% | [4]; at 11.0 µM -3% | [4]; at 33.0 µM 0% | [4]; at 100.0 µM -24% | [5]; at 1.2 µM -1% | [5]; at 3.7 µM 6% | [5]; at 11.0 µM 9% | [5]; at 33.0 µM 5% | [5]; at 100.0 µM -6% | [6]; at 1.2 µM 4% | [6]; at 3.7 µM 6% | [6]; [16] 13% | [6]; at 11.0 µM 6% | [6]; at 33.0 µM 7% | [6]; [17] 13% | [6]; at 50.0 µM 53.6% | [6]; at 100.0 µM 4% | [7]; at 1.2 µM 7% | [7]; at 3.7 µM 8% | [7]; at 11.0 µM 2% | [7]; at 33.0 µM 2% | [7]; at 100.0 µM 3% | [9]; at 1.2 µM 4% | [9]; at 3.7 µM 3% | [9]; at 11.0 µM 4% | [9]; at 33.0 µM 4% | [9]; at 100.0 µM -2% | [10]; [16] -7% | [10]; [17] -7% | [10]; at 50.0 µM 59.9% | [11]; at 1.2 µM 4% | [11]; at 3.7 µM 1% | [11]; [16] -7% | [11]; at 11.0 µM 2% | [11]; at 33.0 µM 5% | [11]; [17] -7% | [11]; at 50.0 µM 68% | [11]; at 100.0 µM 1% | [12]; at 1.2 µM 2% | [12]; at 3.7 µM 0% | [12]; at 11.0 µM 0% | [12]; at 33.0 µM -2% | [12]; at 100.0 µM -4% | [13]; at 1.2 µM -2% | [13]; at 3.7 µM 1% | [13]; at 11.0 µM 0% | [13]; at 33.0 µM -3% | [13]; at 100.0 µM 1% | [14]; [16] 40% | [14]; [17] 40% | [14]; at 50.0 µM 63.2% | [15]; at 1.2 µM 2% | [15]; at 3.7 µM 0% | [15]; at 11.0 µM 6% | [15]; at 33.0 µM 1% | [15]; at 100.0 µM -7%

COC1C(O)C(C)OC(OC2C(Oc3cccc4c(O)c5c(=O)oc6ccc(C)c7c(=O)oc(c34)c5c67)OC(C)C(O)C2O)C1O (stereo unspecified)
active: [1]; at 11.0 µM 85% | [1]; at 33.0 µM 87% | [1]; at 100.0 µM 89% | [5]; at 3.7 µM 78% | [5]; at 11.0 µM 83% | [5]; at 33.0 µM 84% | [5]; at 50.0 µM 88% | [5]; at 100.0 µM 84%
inactive: [1]; at 1.2 µM 41% | [1]; at 3.7 µM 67% | [2]; at 1.2 µM 6% | [2]; at 3.7 µM 2% | [2]; at 11.0 µM 8% | [2]; at 33.0 µM 17% | [2]; at 100.0 µM 12% | [3]; at 1.2 µM 7% | [3]; at 3.7 µM 22% | [3]; at 11.0 µM 31% | [3]; at 33.0 µM 39% | [3]; at 100.0 µM 35% | [4]; at 1.2 µM -4% | [4]; at 3.7 µM 7% | [4]; at 11.0 µM -4% | [4]; at 33.0 µM 25% | [4]; at 100.0 µM 18% | [5]; at 1.2 µM 57% | [5]; [16] 29% | [5]; [17] 68% | [6]; at 1.2 µM 1% | [6]; at 3.7 µM 4% | [6]; [16] 25% | [6]; at 11.0 µM 9% | [6]; at 33.0 µM 18% | [6]; [17] 15% | [6]; at 50.0 µM 33.8% | [6]; at 100.0 µM 34% | [7]; at 1.2 µM 5% | [7]; at 3.7 µM 9% | [7]; at 11.0 µM 20% | [7]; at 33.0 µM 30% | [7]; at 100.0 µM 32% | [8]; [16] 28% | [8]; [17] -2% | [8]; at 50.0 µM 3.65% | [9]; at 1.2 µM 1% | [9]; at 3.7 µM 1% | [9]; at 11.0 µM 9% | [9]; at 33.0 µM 2% | [9]; at 100.0 µM 17% | [10]; [16] 19% | [10]; [17] 5% | [10]; at 50.0 µM -3.1% | [11]; at 1.2 µM -5% | [11]; at 3.7 µM -3% | [11]; [16] 23% | [11]; at 11.0 µM -1% | [11]; at 33.0 µM -2% | [11]; [17] -5% | [11]; at 50.0 µM 57.7% | [11]; at 100.0 µM 14% | [12]; at 1.2 µM 0% | [12]; at 3.7 µM 3% | [12]; at 11.0 µM 12% | [12]; at 33.0 µM 22% | [12]; at 100.0 µM 20% | [13]; at 1.2 µM 0% | [13]; at 3.7 µM 6% | [13]; at 11.0 µM 9% | [13]; at 33.0 µM 17% | [13]; at 100.0 µM 30% | [14]; [16] -2% | [14]; [17] -4% | [14]; at 50.0 µM 46.2% | [15]; at 1.2 µM 6% | [15]; at 3.7 µM 3% | [15]; at 11.0 µM 17% | [15]; at 33.0 µM 21% | [15]; at 100.0 µM 16%
